Data as given in PubChem BioAssay (NCI).
About 83,000 compounds went through this panel and 20% of them were active in at least one assay; those are over-represented in the sample as a whole.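 For each line, cells grew in 96-well plates with the test compound present at a single concentration for 48 hours.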 Unmarked numbers belong to inactive results. Activity calls are given as the source filed them. The calls were made as follows: active = growth percent below 10; inactive = the rest.

Tests used:
Assay in all cases: NCI-60 one-dose screen, 48 h (100 = growth as untreated, 0 = no growth, -100 = all killed)
Details in all cases: 10 µM unless noted
SK-MEL-2 melanoma = test system: SK-MEL-2 melanoma
EKVX NSCLC = test system: EKVX NSCLC
SN12C renal = test system: SN12C renal
UO-31 renal = test system: UO-31 renal
TK-10 renal = test system: TK-10 renal
CAKI-1 renal = test system: CAKI-1 renal
A498 renal = test system: A498 renal
CCRF-CEM leukemia = test system: CCRF-CEM leukemia
MOLT-4 leukemia = test system: MOLT-4 leukemia
ACHN renal = test system: ACHN renal

Structure (SMILES)	growth (SK-MEL-2 melanoma)	growth (EKVX NSCLC)	growth (SN12C renal)	growth (UO-31 renal)	growth (TK-10 renal)	growth (CAKI-1 renal)	growth (A498 renal)	growth (CCRF-CEM leukemia)	growth (MOLT-4 leukemia)	growth (ACHN renal)
Cc1ccc2c(n1)C(=O)C(Cl)=C(Nc1cc(C(F)(F)F)cc(C(F)(F)F)c1)C2=O	74.5%	78%	92.1%	9.71% (active)	106%	81.4%	80.4%	4.75% (active)	9.31% (active)	
Cc1ccccc1N1CCN(C2=C(Cl)C(=O)c3ncccc3C2=O)CC1	81.1%	95.4%	70.1%	2.66% (active)	68.7%	25.4%	111%	0.314% (active)	10.4%	
O=C1[C@@H]2Cc3c([nH]c4ccccc34)[C@H](c3ccc(Br)cc3)N2C(=O)CN1C1CCN(Cc2c(Cl)cccc2Cl)CC1	99.8%	88.4%	92.5%	67.7%	132%	67.6%	103%	88.8%	65.9%	
CCN(CC)c1ccc(/C=N/NC(=O)c2ccc(S(N)(=O)=O)cc2)cc1	38.7%	23.6%	35.9%	13.3%	42.9%	23%	44.3%	15.4%	14.2%	
C#C[C@]1(O)CC[C@H]2[C@@H]3CC=C4c5sc(N6CCN(C)CC6)nc5CC[C@]4(C)[C@H]3CC[C@@]21C	36.8%	68.5%	76.6%	77.2%	100%	54.2%		-8.52% (active)	1.27% (active)	
Fc1cc(F)cc(NNC(=S)c2ccccc2)c1	76%	39.7%	9.96% (active)	26.4%	92.3%	56.2%	14.4%	24.2%	25.1%	
CC1=C(C)C(=O)C(Nc2ccc3c(c2)OCO3)=C(Br)C1=O	114%	76.3%	102%	88.1%	150%	95.6%	95.2%	11.6%	-10.2% (active)	
NC(=O)n1c(=O)n(-c2cccc(C(F)(F)F)c2)c(=O)c2cc(-c3ccc(F)cc3F)ccc21	-20.1% (active)	-0.656% (active)	1.52% (active)	4.54% (active)	8.59% (active)	-21.6% (active)	-26.4% (active)	9.98% (active)	0.274% (active)	
CC1=C(C)C(=O)C(Nc2ccc(C)cc2)=C(Br)C1=O	111%	79.3%	98.9%	87.5%	145%	106%	97.2%	17.9%	-30.6% (active)	
COc1ccc2c(c1)c(/C=N/Nc1ccnc3cc(Cl)ccc13)cn2C	-80.8% (active)	-81.2% (active)	-81.5% (active)	-89.5% (active)	-79.9% (active)			-29.2% (active)	-49.6% (active)	-97.3% (active)
Cc1ccc(NC2=C(Cl)C(=O)c3nc(C)ccc3C2=O)c(C)c1	4.04% (active)	49.1%	-69.1% (active)	-13% (active)	126%	85.5%	60.5%	1.19% (active)	1.38% (active)	
CCCC/C(=C\c1ccc(O)c(O)c1)C(=O)NC(Cc1ccccc1)C(=O)C(=O)NCCc1ccc(OC)cc1 (stereo not given)	98.8%	83.3%	95.3%	93.4%	107%	96.5%	85.7%	97%	85.4%	
Oc1[nH]c2ccc(Cl)cc2c1N=Nc1nc(N=Nc2c(O)[nH]c3ccc(Cl)cc23)nc(N2CCCCC2)n1	86.7%	50.8%	42.5%	86.7%	121%	88.1%	94.2%	9.81% (active)	22.1%	
C/C(=N\NC(N)=S)c1nnn(-c2ccc([N+](=O)[O-])cc2)c1C	110%	62.4%	94.5%	70.5%	98.7%	90.8%	94%	101%	105%	
N#Cc1nc(-c2ccc(Cl)cc2)oc1N1CCC(S(=O)(=O)N2CCOCC2)CC1	114%	105%	94.1%	73.2%	113%	89.7%	102%	108%	104%	
CC(C)(C)OC(=O)NCc1ccc(CNc2c([N+](=O)[O-])cnc3ccccc23)cc1	29.7%	44.2%	75.9%	50.3%	80.4%	67.1%	36.2%	59.8%		
COc1ccc(OC)c(CCn2cncc2-c2c[nH]c3ccc(Cl)cc23)c1	19%	37.5%	63.6%	46.6%	50.7%	31.3%	44.8%	49.4%	25%	
CC(Nc1c(C#N)cnc2ccc(-c3cncc(O)c3)cc12)c1ccccc1 (stereo not given)	-43.6% (active)	-13.6% (active)	-5.67% (active)	-9.46% (active)	-13.2% (active)	7.08% (active)	45%	10.6%	2.65% (active)	
CCN(CC)CCOc1ccc(C(=C(C)Cc2ccc(OC)cc2)c2ccc(OCCN(CC)CC)cc2)cc1	116%	84%	86.1%	68.3%	111%	69.8%	85.7%	3.83% (active)	3.61% (active)	
CCOC(=O)c1cccnc1Nc1ccc(NC(=O)Nc2ccc(Cl)c(C(F)(F)F)c2)cc1	37.2%	40.6%	51.3%	34.1%	40.3%	22.6%	41.3%	29.5%		
COc1ccc(OC)c(NC(=O)CCCCCCNC(=O)C(O)(O)C(F)(F)F)c1	10.6%	56%	58.9%	30.3%	12.9%	25.2%		23.5%		
N#C/C(=C\c1ccc(-c2ccc(Cl)cc2)o1)C(=O)Nc1ncc(Cc2ccc(Br)cc2)s1	83.1%	19.6%	-29.9% (active)	52.9%	-35.6% (active)	-7.28% (active)	-25.5% (active)	34.8%	55.8%	
NS(=O)(=O)c1cccc(Nc2nc(SCC(=O)c3ccc(Cl)cc3)nc3c2CCC3)c1	98%	97.7%	98%	90.9%	119%	86.7%	79.4%	98.3%	105%	
Clc1ccc2c(N/N=C/c3c[nH]c4ccccc34)ccnc2c1	-82.2% (active)	-79.3% (active)	-77.2% (active)	-95.1% (active)	-91.9% (active)	-97.5% (active)	-93.6% (active)	-10% (active)	-48.5% (active)	
Cn1cc(-c2cc3ncnc(Nc4ccc(NC(=O)Nc5cc(C(C)(C)C)on5)cc4)c3s2)cn1	-9.06% (active)	48.2%	18.8%	41.7%	62.5%			22.2%	14.3%	27.1%
Cn1cc(-c2cc3ncnc(Nc4ccc(CC(=O)Nc5nc(C(C)(C)C)cs5)cc4)c3s2)cn1	36.5%	48%	23.6%	31.6%	44.7%	7.53% (active)	-4.34% (active)	23.1%	16%	
CC(=O)c1c([Si](C)(C)C)c2cc(C#N)ccn2c1C(=O)c1ccc(Br)cc1	89.4%	86.9%	96.6%	77.2%	98%	52%	78.9%	91.8%	85.3%	
C/C(CC1(O)C(=O)Nc2ccccc21)=N\O (stereo not given)	102%	87.9%	98%	84.9%	104%	83.5%	70.6%	99.7%	95.4%	
